Measurements as given in PubChem BioAssay (Tox21).
Records with an inconclusive call do not appear. Where a call stands in place of a potency, no number is given. Values without a mark were called inactive. Calls of active or inactive are those of the source. Unless noted, calls follow the shape of the dose curve; as a rule, active = well fitted curve in the direction sought with a large enough effect in the repeat runs; inconclusive = weak or mixed curves; inactive = no such curve, though single readings can be large; an effect the other way counts as inactive or inconclusive.

What was measured:
[1] = qHTS assay to identify small molecule antagonists of the vitamin D receptor (VDR) signaling pathway - cell viability counter screen (AID 743225); also: nearly all actives have a fitted effect of over 50% in size
In short: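 HEK293T VDR-bla; cpd + 1a,25-(OH)2D3 3 nM final, 16 h 37C/5% CO2; B/G FRET substrate 2 h RT; then CellTiter-Glo 30 min RT, luminescence.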

[2] = qHTS assay to identify small molecule agonists of the NFkB signaling pathway (AID 1159509; active = well fitted curve in the direction sought with a large enough effect in the signal ratio in the repeat runs, not every such curve was filed as active; the % refers to the signal ratio; also: series mostly up to about 61 µM)
In short: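 Agonist activity was read as beta-lactamase-driven FRET change (460 and 530 nm emission, 405 nm excitation) following 1.5 hr substrate loading at room temperature. Beforehand, ME-180 NFkB-bla reporter cells were treated with compounds for 5 hr at 37 C.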

[3] = qHTS assay to identify small molecule agonists of the NFkB signaling pathway - cell viability counter screen (AID 1159515; calls by dose curve; also: series mostly up to about 61 µM; nearly all actives have a fitted effect of over 55% in size)
In short: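 Parallel cytotoxicity counter screen in ME-180 cells carrying an NFkB-response-element beta-lactamase reporter, 2,000 cells/well. Compound exposure lasted 5 hr at 37 C, 5% CO2. Cell viability was quantified by CellTiter-Glo luminescence.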

[4] = qHTS assay to identify small molecule agonists of the endoplasmic reticulum stress response signaling pathway (AID 1159516; active = well fitted activation curve with a large enough effect in the signal ratio in the repeat runs, not every such curve was filed as active; the % refers to the signal ratio)
In short: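 Using a HeLa line with an ESRE-driven beta-lactamase gene, agonist activity was measured by FRET substrate fluorescence (460 and 530 nm emission) after cells were treated with compounds for 5 hr at 37 C and 5% CO2.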

[5] = qHTS assay to identify small molecule agonists of the endoplasmic reticulum stress response signaling pathway - cell viability counter screen (AID 1159517; calls by dose curve;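 also: HeLa cells carrying an ER stress response element beta-lactamase reporter; series mostly up to about 61 µM; nearly all actives have a fitted effect of over 50% in size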)
In short: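 In parallel with the ESRE reporter read, cytotoxicity was scored by CellTiter-Glo luminescence (30 min, room temperature) on HeLa ESRE-bla cells dosed for 5 hr.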

[6] = qHTS assay to identify small molecule antagonists of the retinoid-related orphan receptor gamma (ROR-gamma) signaling pathway - cell viability counter screen (AID 1159520); also: nearly all actives have a fitted effect of over 50% in size
In short: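 Tet-on ROR gamma CHO cells were given compounds for 2 hr, then doxycycline hyclate at 1 uM final, and incubated 16 hr at 37 C. Viability was measured as ATP content by CellTiter-Glo luminescence.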

[7] = target: Nuclear receptor ROR-gamma (Homo sapiens) (UniProt P51449); experiment: qHTS assay to identify small molecule antagonists of the retinoid-related orphan receptor gamma (ROR-gamma) signaling pathway (AID 1159521;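 also: CHO cells with doxycycline inducible ROR-gamma driving an RORE luciferase reporter; top concentration of the series differs between compounds; nearly all actives have a fitted effect of over 50% in size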)
In short: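 Cells were plated, rested 4 h at 37 C, exposed to compounds for 2 h, then given 1 uM final doxycycline hyclate to induce RORγ expression. After 16 h, ONE-Glo luminescence from the ROR response element reporter was measured.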

[8] = target: Retinoic acid receptor RXR-alpha (Homo sapiens) (UniProt P19793); experiment: qHTS assay to identify small molecule agonists of the RXR signaling pathway (AID 1159527; calls by dose curve; also: nearly all actives have a fitted effect of over 35% in size)
Chain of Retinoic acid receptor RXR-alpha (Homo sapiens) (P19793 whole entry, looked up): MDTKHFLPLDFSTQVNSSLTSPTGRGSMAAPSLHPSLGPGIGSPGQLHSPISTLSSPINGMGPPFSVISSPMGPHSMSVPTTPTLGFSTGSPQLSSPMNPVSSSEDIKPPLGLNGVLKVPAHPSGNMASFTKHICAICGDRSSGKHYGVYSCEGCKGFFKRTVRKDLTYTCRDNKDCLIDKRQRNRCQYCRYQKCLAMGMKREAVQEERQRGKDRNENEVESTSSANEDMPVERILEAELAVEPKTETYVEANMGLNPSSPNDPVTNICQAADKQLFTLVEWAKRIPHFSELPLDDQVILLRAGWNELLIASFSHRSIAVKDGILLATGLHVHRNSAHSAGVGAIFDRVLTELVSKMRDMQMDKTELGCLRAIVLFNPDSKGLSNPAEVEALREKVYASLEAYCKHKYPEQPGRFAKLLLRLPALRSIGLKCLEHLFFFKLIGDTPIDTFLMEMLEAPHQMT
In short: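 Cells plated at 2,000/well, rested 5 hr at 37 C, pin-dosed with DMSO compound solutions, incubated 16 hr, then loaded with B/G FRET substrate for 2 hr at RT before dual-emission fluorescence reading.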

[9] = qHTS assay to identify small molecule agonists of the RXR signaling pathway - cell viability counter screen (AID 1159529)
In short: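 Steps: seed RXR-alpha-UAS-bla HEK 293T cells in assay medium containing 2% charcoal-stripped FBS; incubate 5 hr; add compounds in DMSO; incubate 16 hr at 37 C; after the bla read, add CellTiter-Glo and read luminescence at 30 min.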

[10] = qHTS assay to identify small molecule antagonists of the retinoid acid receptor (RAR) signaling pathway - cell viability counter screen (AID 1159551); also: nearly all actives have a fitted effect of over 35% in size
In short: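 ATP-based viability, C3RL4 cells, 6 h at 37 C with 1 uM final retinol co-added after compound; luminescence read 30 min post CellTiter-Glo, RT.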

[11] = qHTS assay to identify small molecule agonists of the retinoic acid receptor (RAR) signaling pathway (AID 1159553); also: potency is read from the fitted curve at half-maximal effect
In short: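 Quantitative high-throughput format: the Tox21 10K library was tested on C3RL4 RARE-luciferase cells for 6 hr at 37 C and 5% CO2, with luminescence measured after a 30 min room-temperature reagent step.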

[12] = qHTS assay to identify small molecule agonists of the AP-1 signaling pathway (AID 1159526; calls by dose curve)
[13] = qHTS assay to identify small molecule antagonists of the retinoic acid receptor (RAR) signaling pathway (AID 1159552; also: nearly all actives have a fitted effect of over 50% in size)
In short: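 Retinol at 1 uM final stimulated RARE-luciferase expression in C3RL4 cells exposed to test compounds for 6 hr at 37 C. Reduced luminescence, read 30 min after detection reagent, indicated pathway antagonism.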

[14] = qHTS assay to identify small molecule agonists of the AP-1 signaling pathway - cell viability counter screen (AID 1159525; calls by dose curve; also: nearly all actives have a fitted effect of over 55% in size)
In short: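 Same-well cytotoxicity counter screen of the Tox21 10K library in ME-180 cells. The readout is ATP-dependent luminescence after 5 h compound treatment. Data are normalised to DMSO and tetra n-octyl ammonium bromide controls.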

[15] = qHTS assay to identify small molecule antagonists of the estrogen related receptor (ERR) signaling pathway - cell viability counter screen (AID 1224818);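 also: series mostly up to about 46 µM; viability measured after 17.5 h of compound exposure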
In short: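 Quantitative high-throughput viability counter screen in ERR cells. Compounds (DMSO) incubated 17.5 h at 37 C; read-out was CellTiter-Fluor fluorescence.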

[16] = qHTS assay to identify small molecule antagonists of the estrogen related receptor (ERR) signaling pathway (AID 1224819)
In short: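 ERR reporter cell line (NTP) plated at 2,000 cells/well, settled 6 h at 37C/5% CO2, then exposed to LOPAC compounds for 18 h at 37C. One-Glo luciferase luminescence read after 30 min at room temperature.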

[17] = qHTS assay to identify small molecule agonists of the estrogen related receptor (ERR) signaling pathway (AID 1224820)
In short: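 After 6 h plating (2,000 cells/well) and 18 h compound treatment at 37 C, ERR cells were lysed with One-Glo and luminescence read after 30 min at room temperature.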

[18] = test system: estrogen-related receptor alpha (ERRalpha) with PGC-1alpha coactivator, human; experiment: qHTS assay to identify small molecule antagonists of the estrogen related receptor signaling pathway with the pleiotropic PPARgamma coactivator (PGC) (AID 1224821; calls by dose curve)
In short: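 Luminescence from One-Glo luciferase reagent (30 min, room temperature) measured after 18 h compound treatment at 37 °C. Cells carry the PGC/ERR reporter and were seeded 6 h prior to dosing.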

[19] = qHTS assay to identify small molecule antagonists of the estrogen related receptor signaling pathway with the pleiotropic PPARgamma coactivator (PGC) cell viability counter screen (AID 1224822; also: series mostly up to about 46 µM)
In short: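 Cytotoxicity in the PGC/ERR cell line is assessed with CellTiter-Fluor, read as fluorescence intensity 30 min after reagent addition, following 17.5 h compound treatment at 37 C.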

[20] = qHTS assay to identify small molecule agonists of the estrogen related receptor signaling pathway with the pleiotropic PPARgamma coactivator (PGC) (AID 1224823)
In short: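 Luminescence from One-Glo reagent (30 min, room temperature) was read after 18 h compound treatment at 37 C of PGC/ERR cells plated 6 h beforehand; compounds delivered in DMSO by pin tool.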

SMILES | Potency [1] | outcome [2] | outcome [3] | outcome [4] | outcome [5] | Potency [6] | Potency [7] | Potency [8] | Potency [9] | outcome [10] | Potency [11] | Potency [12] | Potency [13] | outcome [14] | outcome [15] | outcome [16] | outcome [17] | outcome [18] | outcome [19] | outcome [20]
CCN(O)CC | inactive | inactive | inactive | inactive | inactive | inactive | inactive | inactive | inactive | inactive | inactive | – | – | – | – | – | – | – | – | –
O=Cc1ccc(F)c(Br)c1 | inactive | inactive | inactive | inactive | inactive | inactive | inactive | – | inactive | inactive | – | inactive | – | – | – | – | – | – | – | –
CC(C)OC(C)C | inactive | inactive | inactive | inactive | inactive | inactive | inactive | inactive | inactive | inactive | inactive | inactive | inactive | – | – | – | – | – | – | –
CCOC(=O)NCCC[Si](OCC)(OCC)OCC | inactive | inactive | inactive | inactive | inactive | inactive | inactive | inactive | inactive | inactive | inactive | inactive | inactive | – | – | – | – | – | – | –
COc1ccccc1OCC(O)COC(N)=O (centres undefined) | inactive | inactive | inactive | inactive | inactive | inactive | inactive | inactive | inactive | inactive | inactive | – | – | – | – | – | – | – | – | –
CCC(=O)c1ccc2c(c1)N(CCCN(C)C)c1ccccc1S2 | – | inactive | inactive | inactive | inactive | inactive | inactive | – | – | inactive | inactive | – | – | – | – | – | – | – | – | –
Cc1c(N)cccc1N | inactive | inactive | inactive | inactive | inactive | inactive | inactive | – | inactive | inactive | – | inactive | – | – | – | – | – | – | – | –
CCCNC(C)(C)COC(=O)c1ccccc1 | inactive | inactive | inactive | inactive | inactive | inactive | – | inactive | inactive | inactive | inactive | inactive | inactive | inactive | – | – | – | – | – | –
CCCS(=O)c1ccc2nc(NC(=O)OC)[nH]c2c1 (centres undefined) | inactive | inactive | inactive | inactive | inactive | inactive | inactive | inactive | – | inactive | inactive | inactive | inactive | – | – | – | – | – | – | –
O=C1CCCCC1C1CCCCC1 (centres undefined) | inactive | inactive | inactive | inactive | inactive | inactive | inactive | inactive | inactive | inactive | inactive | inactive | inactive | – | – | – | – | – | – | –
CCC1(C)NC(=O)NC1=O (centres undefined) | – | inactive | inactive | inactive | inactive | inactive | – | inactive | inactive | inactive | inactive | inactive | inactive | inactive | – | – | – | – | – | –
O=[N+]([O-])c1nccn1CO[C@@H](CO)[C@H](O)CO | inactive | inactive | inactive | inactive | inactive | inactive | inactive | inactive | inactive | inactive | inactive | inactive | inactive | – | – | – | – | – | – | –
NC/C=C/C(=O)O | inactive | inactive | inactive | inactive | inactive | inactive | inactive | – | – | inactive | inactive | inactive | inactive | – | inactive | inactive | inactive | inactive | inactive | inactive
OCC(CBr)(CBr)CBr | inactive | inactive | inactive | inactive | inactive | inactive | inactive | inactive | inactive | inactive | inactive | inactive | – | – | – | – | – | – | – | –
O=C(O)c1cccc(Cl)c1Cl | inactive | inactive | inactive | inactive | inactive | inactive | – | inactive | inactive | inactive | inactive | inactive | inactive | inactive | – | – | – | – | – | –
O=C(O)[C@@H](O)[C@H](O)[C@H](O)[C@@H](O)C(=O)O | inactive | inactive | inactive | inactive | inactive | inactive | inactive | – | – | inactive | – | inactive | – | – | – | – | – | – | – | –
CC(C)NCC(O)COc1ccc(CCOCC2CC2)cc1 (centres undefined) | inactive | inactive | inactive | inactive | inactive | inactive | – | inactive | inactive | inactive | inactive | inactive | inactive | inactive | inactive | – | – | – | inactive | –
CCCCNc1cc(C(=O)O)cc(S(N)(=O)=O)c1Oc1ccccc1 | inactive | inactive | inactive | inactive | inactive | inactive | – | inactive | inactive | inactive | inactive | inactive | inactive | inactive | inactive | – | – | – | inactive | –
c1ccc(CN(CC2=NCCN2)c2ccccc2)cc1 | inactive | inactive | inactive | inactive | inactive | inactive | – | inactive | inactive | inactive | inactive | inactive | inactive | inactive | – | – | – | – | – | –
COc1cc2c(cc1N)oc1ccccc12 | inactive | inactive | inactive | inactive | inactive | inactive | inactive | – | – | inactive | 12.5 µM (active) | inactive | inactive | – | – | – | – | – | – | –
CCCC1CCC(=O)O1 (centres undefined) | inactive | inactive | inactive | inactive | inactive | inactive | inactive | – | inactive | inactive | – | inactive | – | – | – | – | – | – | – | –
